Measured values published in article PMC7862700, “An all-to-all approach to the identification of sequence-specific readers for epigenetic DNA modifications on cytosine”.

Experiments:
Assay in all cases: DAPPL (digital affinity profiling via proximity ligation, sequencing); 10 mM Tris-HCl pH 7.5, 50 mM NaCl, 1 mM DTT, 4% glycerol, room temperature, 30 min; GST-TFs on glutathione beads, 16-mer random dsDNA library, 0.1% formaldehyde crosslink after washing; high values mean tight binding
[1] = molecular target: T1, FEV (Homo sapiens, UniProt Q99581 1-238); details: protein: recombinant; tags: N-terminal GST; dsDNA, one strand shown
T1 sequence: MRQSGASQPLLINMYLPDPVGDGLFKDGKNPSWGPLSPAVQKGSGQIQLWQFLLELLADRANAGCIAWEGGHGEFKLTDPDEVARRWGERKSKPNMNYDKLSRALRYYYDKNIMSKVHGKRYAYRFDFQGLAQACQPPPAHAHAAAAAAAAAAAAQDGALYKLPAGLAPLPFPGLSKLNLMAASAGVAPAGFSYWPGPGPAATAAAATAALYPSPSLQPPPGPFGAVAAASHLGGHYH
Summary of the method: (§1)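 The binding signal reported is, for every hexamer, its read frequency for a factor over its read frequency for the tag-only sample. Reads came from pools of yeast-expressed, GST-fused human transcription factors on glutathione beads, barcoded with DNA and mixed with that sample, which were incubated with 200 nmole of a random double-stranded 16-mer DNA library in Tris/NaCl/DTT/glycerol buffer at room temperature for 30 min. After washing, the pools were crosslinked with 0.1% formaldehyde, proximity-ligated with BsaI/T4 ligase for 1 h at 37 °C, PCR-amplified and sequenced on an Illumina NextSeq500.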

[2] = molecular target: ETV5 (Homo sapiens, UniProt P41161 1-510); details: protein: recombinant; tags: N-terminal GST; dsDNA, one strand shown
Sequence of ETV5 (P41161 whole entry): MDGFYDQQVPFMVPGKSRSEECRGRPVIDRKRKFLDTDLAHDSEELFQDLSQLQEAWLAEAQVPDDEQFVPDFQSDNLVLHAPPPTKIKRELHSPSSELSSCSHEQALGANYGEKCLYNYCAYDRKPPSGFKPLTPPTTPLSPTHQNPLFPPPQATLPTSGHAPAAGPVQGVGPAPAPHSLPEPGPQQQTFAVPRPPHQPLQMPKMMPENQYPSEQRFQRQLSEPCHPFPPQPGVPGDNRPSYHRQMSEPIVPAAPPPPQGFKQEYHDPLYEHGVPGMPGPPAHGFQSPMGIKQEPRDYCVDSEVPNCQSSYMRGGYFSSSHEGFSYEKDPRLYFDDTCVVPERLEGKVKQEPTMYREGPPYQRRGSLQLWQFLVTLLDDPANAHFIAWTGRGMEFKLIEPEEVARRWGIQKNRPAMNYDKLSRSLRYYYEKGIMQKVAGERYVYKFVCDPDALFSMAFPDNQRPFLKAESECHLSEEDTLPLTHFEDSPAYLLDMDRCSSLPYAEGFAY
Summary of the method: as §1

[3] = molecular target: HSF1 (Homo sapiens, UniProt Q00613 1-529); details: protein: recombinant; tags: N-terminal GST; chain copies: 3; dsDNA, one strand shown
Sequence of HSF1 (Q00613 whole entry): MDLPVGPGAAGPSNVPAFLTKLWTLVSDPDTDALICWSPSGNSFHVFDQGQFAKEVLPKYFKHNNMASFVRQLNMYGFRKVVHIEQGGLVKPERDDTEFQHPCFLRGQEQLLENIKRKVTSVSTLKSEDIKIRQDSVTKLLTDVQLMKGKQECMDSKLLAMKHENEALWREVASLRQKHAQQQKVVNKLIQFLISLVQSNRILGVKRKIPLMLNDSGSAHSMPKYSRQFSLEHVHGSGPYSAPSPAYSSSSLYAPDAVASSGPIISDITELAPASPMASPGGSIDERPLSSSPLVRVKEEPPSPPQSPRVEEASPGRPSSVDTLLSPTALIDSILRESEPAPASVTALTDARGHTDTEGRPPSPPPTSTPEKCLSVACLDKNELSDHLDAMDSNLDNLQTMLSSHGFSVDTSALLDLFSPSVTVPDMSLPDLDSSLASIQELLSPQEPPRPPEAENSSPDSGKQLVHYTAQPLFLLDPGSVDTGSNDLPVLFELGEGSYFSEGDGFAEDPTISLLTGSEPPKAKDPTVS
Summary of the method: as §1

[4] = molecular target: T2, SPIC (Homo sapiens, UniProt Q8N5J4 1-248); details: protein: recombinant; tags: N-terminal GST; dsDNA, one strand shown
T2 sequence: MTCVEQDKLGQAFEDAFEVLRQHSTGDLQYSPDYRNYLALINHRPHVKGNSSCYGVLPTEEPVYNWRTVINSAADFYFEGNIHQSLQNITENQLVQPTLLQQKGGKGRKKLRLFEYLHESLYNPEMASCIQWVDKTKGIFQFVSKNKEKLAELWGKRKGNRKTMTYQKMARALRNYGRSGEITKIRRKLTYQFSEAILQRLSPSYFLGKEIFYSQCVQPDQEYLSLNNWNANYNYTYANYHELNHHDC
Summary of the method: as §1

[5] = molecular target: ELF4 (Homo sapiens, UniProt Q99607 1-663); details: protein: recombinant; tags: N-terminal GST; dsDNA, one strand shown
Sequence of ELF4 (Q99607 whole entry): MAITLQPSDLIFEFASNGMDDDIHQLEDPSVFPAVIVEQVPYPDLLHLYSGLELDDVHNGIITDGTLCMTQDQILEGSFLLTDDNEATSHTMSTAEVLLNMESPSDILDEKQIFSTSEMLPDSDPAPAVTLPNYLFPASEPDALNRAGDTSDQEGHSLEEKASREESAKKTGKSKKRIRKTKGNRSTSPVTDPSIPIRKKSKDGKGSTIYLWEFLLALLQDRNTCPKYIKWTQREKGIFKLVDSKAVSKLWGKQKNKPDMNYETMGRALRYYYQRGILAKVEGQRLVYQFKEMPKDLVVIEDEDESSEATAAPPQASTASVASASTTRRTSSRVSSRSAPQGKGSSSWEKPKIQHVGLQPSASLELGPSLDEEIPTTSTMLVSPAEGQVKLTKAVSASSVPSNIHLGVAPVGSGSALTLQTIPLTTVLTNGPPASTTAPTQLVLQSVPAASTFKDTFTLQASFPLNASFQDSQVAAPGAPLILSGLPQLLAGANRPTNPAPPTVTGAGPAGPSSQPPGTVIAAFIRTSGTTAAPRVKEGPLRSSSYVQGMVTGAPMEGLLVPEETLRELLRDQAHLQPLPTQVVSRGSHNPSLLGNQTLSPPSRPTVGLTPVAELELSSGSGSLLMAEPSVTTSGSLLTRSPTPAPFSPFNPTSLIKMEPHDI
Summary of the method: as §1

[6] = molecular target: T3, ELK4 (Homo sapiens, UniProt P28324-2 1-405); details: protein: recombinant; tags: N-terminal GST; dsDNA, one strand shown
T3 sequence: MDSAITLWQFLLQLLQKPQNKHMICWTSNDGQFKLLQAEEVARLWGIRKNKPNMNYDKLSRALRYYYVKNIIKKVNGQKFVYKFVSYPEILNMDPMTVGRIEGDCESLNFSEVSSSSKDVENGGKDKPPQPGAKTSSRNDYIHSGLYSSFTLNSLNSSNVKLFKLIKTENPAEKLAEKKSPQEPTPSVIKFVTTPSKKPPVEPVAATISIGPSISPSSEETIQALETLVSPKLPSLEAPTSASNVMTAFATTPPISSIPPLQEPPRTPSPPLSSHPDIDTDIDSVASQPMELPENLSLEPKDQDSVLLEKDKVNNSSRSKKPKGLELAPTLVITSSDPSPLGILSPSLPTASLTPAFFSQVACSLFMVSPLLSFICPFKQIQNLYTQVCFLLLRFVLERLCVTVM
Summary of the method: as §1

[7] = molecular target: T4, ETV2 (Homo sapiens, UniProt O00321 1-342); details: protein: recombinant; tags: N-terminal GST; dsDNA, one strand shown
T4 sequence: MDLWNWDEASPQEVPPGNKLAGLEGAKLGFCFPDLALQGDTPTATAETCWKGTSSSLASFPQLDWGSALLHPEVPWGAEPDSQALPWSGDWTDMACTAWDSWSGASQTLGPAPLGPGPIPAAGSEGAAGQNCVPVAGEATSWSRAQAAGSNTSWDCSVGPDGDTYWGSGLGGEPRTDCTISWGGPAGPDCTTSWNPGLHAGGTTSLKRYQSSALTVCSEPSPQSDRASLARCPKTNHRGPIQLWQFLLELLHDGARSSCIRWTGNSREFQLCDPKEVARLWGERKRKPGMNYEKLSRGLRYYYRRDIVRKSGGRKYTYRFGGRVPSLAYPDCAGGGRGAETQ
Summary of the method: as §1

[8] = molecular target: T5, ELF3 (Homo sapiens, UniProt P78545 1-371); details: protein: recombinant; tags: N-terminal GST; dsDNA, one strand shown
T5 sequence: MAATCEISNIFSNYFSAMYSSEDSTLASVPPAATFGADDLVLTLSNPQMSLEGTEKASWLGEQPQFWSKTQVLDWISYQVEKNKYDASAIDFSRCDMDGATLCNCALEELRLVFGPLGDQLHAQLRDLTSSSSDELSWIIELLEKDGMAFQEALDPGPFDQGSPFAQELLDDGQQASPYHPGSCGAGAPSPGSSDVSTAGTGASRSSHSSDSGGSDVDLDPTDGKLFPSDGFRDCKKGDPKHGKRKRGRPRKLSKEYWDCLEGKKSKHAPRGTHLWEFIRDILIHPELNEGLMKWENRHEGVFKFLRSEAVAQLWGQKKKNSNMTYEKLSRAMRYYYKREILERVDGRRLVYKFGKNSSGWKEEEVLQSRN
Summary of the method: as §1

[9] = molecular target: ETV1 (Homo sapiens, UniProt P50549 1-477); details: protein: recombinant; tags: N-terminal GST; dsDNA, one strand shown
Sequence of ETV1 (P50549 whole entry): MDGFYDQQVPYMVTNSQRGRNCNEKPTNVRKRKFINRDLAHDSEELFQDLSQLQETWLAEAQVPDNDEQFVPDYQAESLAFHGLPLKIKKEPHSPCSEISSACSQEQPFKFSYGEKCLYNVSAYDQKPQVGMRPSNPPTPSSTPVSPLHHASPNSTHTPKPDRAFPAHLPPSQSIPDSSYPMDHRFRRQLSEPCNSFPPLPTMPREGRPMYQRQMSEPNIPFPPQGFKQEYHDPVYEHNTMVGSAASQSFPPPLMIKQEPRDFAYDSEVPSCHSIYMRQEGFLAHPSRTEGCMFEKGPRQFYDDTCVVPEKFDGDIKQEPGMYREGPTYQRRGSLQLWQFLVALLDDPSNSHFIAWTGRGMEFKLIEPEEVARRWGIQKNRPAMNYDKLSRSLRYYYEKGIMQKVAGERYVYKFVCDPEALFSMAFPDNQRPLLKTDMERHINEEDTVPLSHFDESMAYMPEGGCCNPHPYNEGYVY
Summary of the method: as §1

[10] = molecular target: T6, ERF (Homo sapiens, UniProt P50548 1-548); details: protein: recombinant; tags: N-terminal GST; dsDNA, one strand shown
T6 sequence: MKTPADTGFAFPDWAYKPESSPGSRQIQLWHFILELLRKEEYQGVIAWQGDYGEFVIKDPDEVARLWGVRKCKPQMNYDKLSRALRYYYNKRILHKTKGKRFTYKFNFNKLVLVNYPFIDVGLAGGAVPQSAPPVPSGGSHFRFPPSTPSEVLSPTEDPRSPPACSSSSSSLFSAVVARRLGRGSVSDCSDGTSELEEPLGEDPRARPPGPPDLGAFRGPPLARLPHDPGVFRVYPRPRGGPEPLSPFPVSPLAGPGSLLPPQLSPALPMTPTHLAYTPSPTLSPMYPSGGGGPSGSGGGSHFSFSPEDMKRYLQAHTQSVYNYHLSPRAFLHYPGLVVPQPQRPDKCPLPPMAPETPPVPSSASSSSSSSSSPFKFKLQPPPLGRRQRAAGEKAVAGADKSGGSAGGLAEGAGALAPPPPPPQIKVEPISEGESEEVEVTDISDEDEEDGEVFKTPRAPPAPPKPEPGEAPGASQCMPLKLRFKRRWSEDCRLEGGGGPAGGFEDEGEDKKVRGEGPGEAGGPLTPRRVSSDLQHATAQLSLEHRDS
Summary of the method: as §1

[11] = molecular target: T7, ETV3L (Homo sapiens, UniProt Q6ZN32 1-361); details: protein: recombinant; tags: N-terminal GST; dsDNA, one strand shown
T7 sequence: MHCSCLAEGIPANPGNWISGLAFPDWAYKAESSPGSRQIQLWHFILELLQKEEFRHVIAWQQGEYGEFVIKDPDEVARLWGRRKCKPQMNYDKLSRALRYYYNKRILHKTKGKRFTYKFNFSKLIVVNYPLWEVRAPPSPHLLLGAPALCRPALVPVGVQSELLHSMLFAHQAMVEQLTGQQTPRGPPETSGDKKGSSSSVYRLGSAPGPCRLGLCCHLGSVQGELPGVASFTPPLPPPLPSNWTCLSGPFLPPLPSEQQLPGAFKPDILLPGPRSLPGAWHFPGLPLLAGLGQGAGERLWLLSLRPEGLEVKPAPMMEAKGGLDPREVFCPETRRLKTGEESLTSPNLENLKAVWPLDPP
Summary of the method: as §1

[12] = molecular target: T8, ETS2 (Homo sapiens, UniProt P15036 1-469); details: protein: recombinant; tags: N-terminal GST; dsDNA, one strand shown
T8 sequence: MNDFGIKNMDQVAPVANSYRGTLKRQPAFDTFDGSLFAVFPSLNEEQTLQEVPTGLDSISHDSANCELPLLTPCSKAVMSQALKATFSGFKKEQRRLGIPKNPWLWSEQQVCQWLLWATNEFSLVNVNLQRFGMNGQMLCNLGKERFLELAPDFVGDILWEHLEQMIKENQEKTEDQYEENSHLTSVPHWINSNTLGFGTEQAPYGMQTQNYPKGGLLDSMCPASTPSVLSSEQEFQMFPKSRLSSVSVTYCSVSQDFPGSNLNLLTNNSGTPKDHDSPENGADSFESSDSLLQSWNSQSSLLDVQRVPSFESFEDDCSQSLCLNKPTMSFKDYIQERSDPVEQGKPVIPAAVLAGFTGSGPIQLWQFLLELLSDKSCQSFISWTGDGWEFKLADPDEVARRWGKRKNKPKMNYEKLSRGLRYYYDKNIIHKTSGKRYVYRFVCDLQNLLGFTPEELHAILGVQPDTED
Summary of the method: as §1

[13] = molecular target: T9, SPDEF (Homo sapiens, UniProt O95238 1-335); details: protein: recombinant; tags: N-terminal GST; dsDNA, one strand shown
T9 sequence: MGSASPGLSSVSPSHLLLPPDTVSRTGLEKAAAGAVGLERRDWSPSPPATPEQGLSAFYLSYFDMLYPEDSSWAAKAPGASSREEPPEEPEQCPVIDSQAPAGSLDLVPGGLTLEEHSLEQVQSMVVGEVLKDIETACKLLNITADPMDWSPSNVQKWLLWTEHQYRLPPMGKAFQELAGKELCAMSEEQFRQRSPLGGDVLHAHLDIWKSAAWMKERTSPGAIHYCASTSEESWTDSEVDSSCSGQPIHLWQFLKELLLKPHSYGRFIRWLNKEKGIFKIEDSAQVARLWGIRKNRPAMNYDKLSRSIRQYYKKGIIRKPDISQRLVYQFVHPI
Summary of the method: as §1

[14] = molecular target: T10, ETV7 (Homo sapiens, UniProt Q9Y603 1-341); details: protein: recombinant; tags: N-terminal GST; dsDNA, one strand shown
T10 sequence: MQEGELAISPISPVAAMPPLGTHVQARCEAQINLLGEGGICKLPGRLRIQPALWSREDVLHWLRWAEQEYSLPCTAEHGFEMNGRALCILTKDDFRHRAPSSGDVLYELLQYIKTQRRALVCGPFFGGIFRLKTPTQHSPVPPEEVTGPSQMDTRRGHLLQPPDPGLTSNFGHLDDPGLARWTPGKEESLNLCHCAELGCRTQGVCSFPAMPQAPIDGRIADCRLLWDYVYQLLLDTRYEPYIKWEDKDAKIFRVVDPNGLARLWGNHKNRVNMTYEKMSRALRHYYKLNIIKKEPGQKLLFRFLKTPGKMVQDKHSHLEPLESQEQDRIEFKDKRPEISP
Summary of the method: as §1

[15] = molecular target: T11, ELF5 (Homo sapiens, UniProt Q9UKW6-2 1-255); details: protein: recombinant; tags: N-terminal GST; dsDNA, one strand shown
T11 sequence: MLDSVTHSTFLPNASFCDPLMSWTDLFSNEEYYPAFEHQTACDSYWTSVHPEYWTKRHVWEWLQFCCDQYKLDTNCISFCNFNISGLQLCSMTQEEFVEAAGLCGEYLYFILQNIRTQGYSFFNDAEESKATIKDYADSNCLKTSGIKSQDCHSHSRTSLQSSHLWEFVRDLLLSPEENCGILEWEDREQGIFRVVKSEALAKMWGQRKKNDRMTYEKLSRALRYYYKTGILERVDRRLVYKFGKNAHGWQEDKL
Summary of the method: as §1

[16] = molecular target: T12, ETV3 (Homo sapiens, UniProt P41162-2 1-143); details: protein: recombinant; tags: N-terminal GST; dsDNA, one strand shown
T12 sequence: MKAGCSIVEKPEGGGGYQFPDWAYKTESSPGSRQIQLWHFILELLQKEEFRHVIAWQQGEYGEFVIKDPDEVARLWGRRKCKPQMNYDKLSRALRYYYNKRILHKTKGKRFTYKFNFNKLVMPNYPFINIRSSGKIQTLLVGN
Summary of the method: as §1

[17] = molecular target: ETV6 (Homo sapiens, UniProt P41212 1-452); details: protein: recombinant; tags: N-terminal GST; dsDNA, one strand shown
Sequence of ETV6 (P41212 whole entry): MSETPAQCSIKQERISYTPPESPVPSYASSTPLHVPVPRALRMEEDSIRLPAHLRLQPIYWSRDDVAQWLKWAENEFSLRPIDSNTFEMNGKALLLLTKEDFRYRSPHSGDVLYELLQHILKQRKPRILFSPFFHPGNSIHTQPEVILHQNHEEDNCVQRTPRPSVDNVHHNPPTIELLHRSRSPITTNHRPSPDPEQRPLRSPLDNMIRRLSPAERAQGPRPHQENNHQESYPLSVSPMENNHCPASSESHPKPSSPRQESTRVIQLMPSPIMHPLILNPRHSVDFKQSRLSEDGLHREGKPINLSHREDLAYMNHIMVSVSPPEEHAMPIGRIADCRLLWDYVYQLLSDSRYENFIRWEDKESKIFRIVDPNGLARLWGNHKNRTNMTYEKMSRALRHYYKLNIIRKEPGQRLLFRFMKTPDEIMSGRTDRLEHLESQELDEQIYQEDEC
Summary of the method: as §1

Sequence | binding signal [1] | binding signal [2] | binding signal [3] | binding signal [4] | binding signal [5] | binding signal [6] | binding signal [7] | binding signal [8] | binding signal [9] | binding signal [10] | binding signal [11] | binding signal [12] | binding signal [13] | binding signal [14] | binding signal [15] | binding signal [16] | binding signal [17]
GAAGAA | 1.08 fold enrichment (6-mer frequency, TF over GST control) | 1.16 fold enrichment (6-mer frequency, TF over GST control) | 1.46 fold enrichment (6-mer frequency, TF over GST control) | 1.18 fold enrichment (6-mer frequency, TF over GST control) | 1.15 fold enrichment (6-mer frequency, TF over GST control) | 1.17 fold enrichment (6-mer frequency, TF over GST control) | 1.2 fold enrichment (6-mer frequency, TF over GST control) | 1.26 fold enrichment (6-mer frequency, TF over GST control) | 1.2 fold enrichment (6-mer frequency, TF over GST control) | 1.02 fold enrichment (6-mer frequency, TF over GST control) | 1.18 fold enrichment (6-mer frequency, TF over GST control) | 1.16 fold enrichment (6-mer frequency, TF over GST control) | 1.09 fold enrichment (6-mer frequency, TF over GST control) | 1.16 fold enrichment (6-mer frequency, TF over GST control) | 1.27 fold enrichment (6-mer frequency, TF over GST control) | 1.12 fold enrichment (6-mer frequency, TF over GST control) | 1.18 fold enrichment (6-mer frequency, TF over GST control)
CGTACA | 1.2 fold enrichment (6-mer frequency, TF over GST control) | 1.22 fold enrichment (6-mer frequency, TF over GST control) | 1.02 fold enrichment (6-mer frequency, TF over GST control) | 1.31 fold enrichment (6-mer frequency, TF over GST control) | 1.2 fold enrichment (6-mer frequency, TF over GST control) | 1.24 fold enrichment (6-mer frequency, TF over GST control) | 1.36 fold enrichment (6-mer frequency, TF over GST control) | 1.27 fold enrichment (6-mer frequency, TF over GST control) | 1.13 fold enrichment (6-mer frequency, TF over GST control) | 1.21 fold enrichment (6-mer frequency, TF over GST control) | 1.17 fold enrichment (6-mer frequency, TF over GST control) | 1.18 fold enrichment (6-mer frequency, TF over GST control) | 1.2 fold enrichment (6-mer frequency, TF over GST control) | 1.25 fold enrichment (6-mer frequency, TF over GST control) | 1.17 fold enrichment (6-mer frequency, TF over GST control) | 1.14 fold enrichment (6-mer frequency, TF over GST control) | 1.2 fold enrichment (6-mer frequency, TF over GST control)
